# Screening data (PubChem)
# DT40 TDP1 CPT – qHTS for Inhibitors of human tyrosyl-DNA phosphodiesterase 1 (TDP1): qHTS in cells in presence of CPT | 420,000 compounds, 12% hits | chicken DT40 Tdp1-/-;hTDP1 cells + 20 nM CPT, ATP luminescence, 48 h | Potency, µM (top dose mostly 46.2 µM), for the others: top-dose activity change, negative = growth inhibition, most hits filed as inhibitors | AID 686979, 2013; note: potency is the fitted concentration of half-maximal effect; % is set by controls: 0 for no effect and ±100 for the full control effect; nearly all actives have a fitted effect of over 55% in size
#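 Chicken DT40 Tdp1-/- cells stably complemented with human TDP1 were seeded at 400 cells/well in medium containing 20 nM camptothecin, exposed to pin-transferred compounds, and grown at 37 °C for at least 48 hr. Viability was read as ATP luminescence.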
# DT40 TDP1 no CPT – qHTS for Inhibitors of human tyrosyl-DNA phosphodiesterase 1 (TDP1): qHTS in cells in absence of CPT; 420,000 compounds, 15% hits; DT40 Tdp1-/- hTDP1 cells, no CPT, ATP luminescence, 48 h; AID 686978, 2013; Potency, µM (highest dose often 46.2 µM), for inactives: top-dose activity change, negative = growth inhibition, usual class: inhibitors; note: potency is the fitted concentration of half-maximal effect; % is set by controls: 0 for no effect and ±100 for the full control effect; nearly all actives have a fitted effect of over 55% in size
#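 Growth kinetics read by CellTiter-Glo luminescence after ≥48 hr at 37 °C. Cells: DT40 Tdp1-/- stably carrying human TDP1, 400 per well, compound exposure in the absence of CPT (DMSO vehicle).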
# DRD3 antagonist – qHTS of D3 Dopamine Receptor Antagonist: qHTS. max response, negative = inhibition, %. D3R cells, DiscoveRx beta-arrestin luminescence, antagonist mode; active compounds read low. D(3) dopamine receptor (Homo sapiens), P35462. 360,000 compounds, 2.5% hits; in the data active = max response below about -50%; inconclusive = no clear call, values can overlap the other calls; note: % is set by controls: 0 for no effect and ±100 for the full control effect
# Target sequence (P35462 whole entry, looked up): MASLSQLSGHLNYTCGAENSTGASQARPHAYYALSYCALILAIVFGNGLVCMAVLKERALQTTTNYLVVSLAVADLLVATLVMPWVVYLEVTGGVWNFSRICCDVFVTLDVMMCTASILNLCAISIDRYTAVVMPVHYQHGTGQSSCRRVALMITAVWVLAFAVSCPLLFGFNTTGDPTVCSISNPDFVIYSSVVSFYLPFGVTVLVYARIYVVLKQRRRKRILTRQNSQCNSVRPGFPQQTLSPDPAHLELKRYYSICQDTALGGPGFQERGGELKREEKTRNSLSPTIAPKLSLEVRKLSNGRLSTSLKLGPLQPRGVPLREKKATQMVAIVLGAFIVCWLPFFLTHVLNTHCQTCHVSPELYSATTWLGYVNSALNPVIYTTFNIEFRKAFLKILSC
#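 Cells plated overnight at 1500 cells/well, then exposed to library compounds with dopamine controls for 90 minutes at 37 degrees C. DiscoveRx reagent added for 30–60 minutes at room temperature; luminescence read, quantitative HTS format.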
# IL1B secr inh – qHTS for Inhibitors of Inflammasome Signaling: IL-1-beta AlphaLISA Primary Screen; 360,000 compounds, 4.7% hits; THP-1 LPS/ATP IL-1B secretion, AlphaLISA, 16 h; active compounds read low; AID 743279, 2014; activity change, % at 57.5 µM; in the data active = activity change below about -50%; inconclusive = mostly about -30% to -49%; note: % is set by controls: 0 for no effect and ±100 for the full control effect
#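 THP-1 cells pretreated 1 hr with compounds (up to 57.5 uM final), then stimulated with LPS (250 ng/mL final) plus ATP (1.25 mM final); secreted IL-1B measured by AlphaLISA after 16 hr, decreased signal indicating inhibition.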
# ClpP mod – qHTS Assay for Activators of ClpP; ATP-dependent Clp protease proteolytic subunit (Bacillus subtilis (strain 168)), P80244; purified B. subtilis ClpP, FRET peptide cleavage, 20 min; Potency, µM (doses to about 57.5 µM), for the others: at the top dose activity change, negative = active; 340,000 compounds, 1.9% hits; AID 651965, 2013; active = well fitted falling curve with a large enough effect; inconclusive = small, poorly fitted or top-dose-only effect; inactive = no such curve, though single readings can be large or run the other way; note: potency is the fitted concentration of half-maximal effect; the source files actives as falling curves though it sought activators and does not explain the sign; nearly all actives have a fitted effect of over 65% in size
# Target sequence (P80244 whole entry, looked up): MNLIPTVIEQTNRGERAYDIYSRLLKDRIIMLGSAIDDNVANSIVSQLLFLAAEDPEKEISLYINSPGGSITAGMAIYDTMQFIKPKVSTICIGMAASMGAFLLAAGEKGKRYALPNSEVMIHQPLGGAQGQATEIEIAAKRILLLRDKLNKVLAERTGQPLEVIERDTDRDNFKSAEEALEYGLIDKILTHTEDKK
#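 FRET quenching reversal measured ClpP activation: 10 microg/mL B. subtilis ClpP at pH 8 with the FRET-FV decapeptide, read at 430 nm after 320 nm excitation. The 20-min minus 0-min signal was scaled between DMSO/no-enzyme wells and ADEP (5.8 microM final).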
# DRD3 agonist – qHTS of D3 Dopamine Receptor Agonist: qHTS; D(3) dopamine receptor (Homo sapiens), P35462; D3R DiscoveRx beta-arrestin cells, luminescence, 90 min; max activation, %; 410,000 compounds, 0.58% hits; in the data active = max activation above about 30%; note: 0% is about no effect
#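 Agonist mode: compounds and dopamine controls were applied to plated cells for 90 min at 37 degrees C after an overnight attachment at 1500 cells/well. Luminescent read-out followed 30 - 60 minutes at room temperature with DiscoveRx detection reagent.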
# * = called active by the depositor; i = inactive; ? = inconclusive; . = no result given. Hits are enriched below; roughly 21% of the tested compounds scored in any of these assays. Unless noted, calls come from the whole dose curve; as a rule, active = well fitted inhibition curve with a large enough effect; inconclusive = small, poorly fitted or top-dose-only effect; inactive = flat fitted curve, though single readings scatter.
SMILES,DT40 TDP1 CPT,DT40 TDP1 no CPT,DRD3 antagonist,IL1B secr inh,ClpP mod,DRD3 agonist
COCCNC(=O)c1cc2c(=O)n(C)c3ccccc3c2n1C,-10%,-14%,16,-6,4%,0
Cc1ccc(F)c(NC(=O)c2c(-c3ccccc3)noc2C)c1,?,?,12,5,1%,1
C=C(C)Cn1c(SCC(=O)O)nnc1-c1ccc(OC)cc1,-1%,-3%,-26,0,0%,4
O=C(c1ccc2c(c1)OCCO2)C1CCN(C(=O)c2ccc(F)c(F)c2)CC1,?,16µM*,20,-14,-22%,3
O=C(O)c1cc(-c2c[nH]c3ccccc23)nc2ccc3ccccc3c12,11%,-2%,-11,18,.,-1
Cc1cc(C)cc(N(CCC#N)C(=O)CSc2ncnc3sccc23)c1,?,?,0,?,-1%,5
Cc1ccc(-n2[nH]c(C)c(C=NC34CN5CN(CN(C5)C3)C4)c2=O)cc1C,9.2µM*,21µM*,8,-3,-2%,-1
CCCc1[nH]n(-c2ccc([N+](=O)[O-])cc2)c(=O)c1C=NCCCn1ccnc1,-14%,-70%,-9,-23,.,-2
COC(=O)c1ccccc1NC(=O)c1ccc(-c2ccc(Br)cc2)o1,-11%,1.6µM*,35,22,-23%,-8
COc1ccc(-c2nc(SCC(=O)NC3CCCC3)c(-c3ccc(F)cc3)[nH]2)cc1OC,?,?,.,.,-10%,-14
CCOC(=O)CNC(=O)COc1coc(CN2CCN(c3ccccc3F)CC2)cc1=O,2%,17%,14,14,-1%,-4
COc1cccc(C(C)(O)c2nc(-c3ccc(OC)c(OC)c3)cs2)c1 (stereo unspecified),?,?,1,-25,-3%,2
Cc1nnc(C)n1/N=C/c1cc2ccccc2nc1Cl,2.6µM*,2.9µM*,8,92,1%,4
COc1ccc(CN2C(=O)c3ccccc3C(/C=N\OCc3ccc(C)cc3)C2=O)cc1 (stereo unspecified),21µM*,21µM*,-3,26,-17%,4
C[C@H](CO)N1C[C@H](C)[C@@H](CN(C)Cc2cncnc2)Oc2cc(Br)ccc2S1(=O)=O,?,?,10,-22,-1%,-7
Cc1ccc2[nH]c(-c3ccccc3)c(CN3CCCC3)c(=O)c2c1,16%,-19%,16,-5,.,0
Cc1ccccc1C(=O)N1CCN(CCNC(=O)C(=O)Nc2ccc(Br)cc2)CC1,15µM*,?,-3,0,-2%,1
Cc1ccc(C(C)C)c(OCCSc2nc(-c3ccccc3F)nc3cc(=O)[nH]n23)c1,?,?,.,.,46%,1
COC(=O)c1cccc(-n2c(CCC(=O)O)ccc2-c2cccs2)c1,-17%,6%,-3,14,-1%,14
CCN(CC)S(=O)(=O)c1ccc2c(c1)N(CC(=O)N1CCN(c3cccc(C)c3C)CC1)C(=O)CO2,18µM*,15µM*,.,.,-1%,10
CCN(Cc1ccccc1)c1ccc(/C=C(\C#N)c2ccccn2)cc1,-30%,?,-16,-14,1%,-23
COC(=O)c1ccc(/C=N\NC(=O)CC(=O)NCCc2ccccc2)cc1,2%,13µM*,1,19,-1%,3
COc1cccc(NC(=O)c2ccc(CN3CCN(c4ccccc4)CC3)cc2)c1,?,18µM*,-18,-2,-3%,3
Nc1ccc(S(=O)(=O)NC2(C(F)(F)F)NC(=O)N(c3ccc(F)cc3)C2=O)cc1 (stereo unspecified),13%,1%,7,12,.,6
CC(C)CC(N)c1csc(NC(=O)Nc2ccccc2C(C)C)n1 (stereo unspecified),?,15µM*,42,?,-2%,-7
SMILES,DT40 TDP1 CPT,DT40 TDP1 no CPT,DRD3 antagonist,IL1B secr inh,ClpP mod,DRD3 agonist
OC(c1ccccc1)C1CN(Cc2ccccc2)CCC1(O)c1ccccc1 (stereo unspecified),?,?,-59*,-21,0%,-37
CC(C)c1cccc(C2=CC(=O)C[C@H](c3ccc4c(c3)OCO4)C2)c1,?,?,?,-9,0%,4
CCOc1ccc(N=Cc2ccc([N+](=O)[O-])cc2)c(O)c1,23µM*,12µM*,-17,-52*,0%,-7
Cc1cc(=O)n2nc(N3CCC(C(=O)Nc4ccc(C)c(Cl)c4)CC3)sc2n1,?,-21%,.,.,-2%,6
CCOC(=O)C1CCCCN1S(=O)(=O)c1cc2c(cc1C)NC(=O)CO2 (stereo unspecified),?,?,-24,47,0%,-4
CC[n+]1ccc(C)c2cc(P(=O)(c3ccccc3)c3ccccc3)ccc21,-3%,?,-58*,-14,.,-28
O=C(NCc1ccco1)c1ccc2c(c1)N(Cc1ccccc1F)C(=O)c1ccccc1S2=O (stereo unspecified),-19%,?,.,.,-2%,3
COc1ccc(CC(=O)Nc2ccc3c(c2)CCC3)cc1OC,?,9.2µM*,15,-21,24%,12
C[C@H](NC(=O)c1ccc2ccccc2c1)C(=O)N1CCC2(CC1)NCCc1[nH]cnc12,8%,-23%,22,6,-10%,-4
CCOC(=O)N1CCN(C(=O)CCNS(=O)(=O)c2ccc3c(c2)c(=O)n(C)c(=O)n3C)CC1,-4%,8%,5,-10,0%,2
CCn1cc([N+](=O)[O-])c(C(=O)N2N=C(c3ccc(OC)cc3OC)CC2c2ccccc2O)n1 (stereo unspecified),?,15µM*,?,-2,-1%,-4
COCCNC(=O)/C(C#N)=C/c1cc(Br)c(O)c(OC)c1,4%,-2%,-5,23,.,0
